# Values without a mark were called inactive. Results filed as inconclusive are left out. Where a call stands in place of a potency, no number is given. Calls of active or inactive are those of the source. The call rests on the fitted dose curve; in most records, active means well fitted curve in the direction sought with a large enough effect; inconclusive means small, poorly fitted or top-dose-only effect, or another doubt; inactive means no such curve, though single readings can be large; an effect the other way counts as inactive or inconclusive.
# What was measured:
# [1] = target: Nuclear receptor subfamily 1 group I member 3 (Homo sapiens) (UniProt Q14994); assay: Primary qHTS for agonist of constitutive androstane receptor (CAR) against the NCATS DSHEA and TCM libraries (AID 1794839);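 further: HepG2 cells expressing human CAR with a CYP2B6 reporter plus PK11195 antagonist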
# Procedure, shortened: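 Luminescence from ONE-Glo luciferase was the agonist read-out in HepG2-CYP2B6-hCAR cells exposed 24 h to test substances. Wells also held the CAR antagonist PK11195 at 0.75 µM final. Viability was by CellTiter-Fluor fluorescence.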
# [2] = HepG2 viability counterscreen (readout 2: ATP content) against the NCATS DSHEA and TCM libraries (AID 1794840)
# Procedure, shortened: (§1)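 1,000 HepG2 cells/well, 4 h attach; compounds ~24 h, 37C/5% CO2. Readout 1: GF-AFC 25 uM final, 30 min, fluorescence 380/510 nm. Readout 2: CellTiter-Glo, 30 min RT, luminescence.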
# [3] = HepG2 viability counterscreen (readout 1: protease activity) against the NCATS DSHEA and TCM libraries (AID 1794841);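 further: cells exposed to compounds for about 24 h before the protease read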
# Procedure, shortened: as §1
# [4] = target: Glutathione peroxidase 1 (Homo sapiens) (UniProt P07203); assay: Primary qHTS Assay for Inhibitors of Recombinant Selenoprotein Glutathione Peroxidase 1 (GPX1) (AID 1845191); further: nearly all actives have a fitted effect of over 65% in size; further: potency means the concentration at half of the fitted maximal effect
# Procedure, shortened: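 10 nM GPX1 + cpd, 30 min RT; start w/ 1 mM GSH, 0.5 mM cumene hydroperoxide, 0.5 mM NADPH, 100 nM GR, 0.01% BSA; buffer 50 mM Tris-HCl pH 7.5, 2 mM EDTA, 150 mM NaCl; Fl 340/450, 0 & 15 min.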
# [5] = target: Cytochrome P450 3A4 (Homo sapiens) (UniProt P08684); assay: qHTS for inhibitors of CYP3A4 against the NCATS DSHEA and TCM libraries (AID 1919971);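 further: inhibition lowers luminescence from luciferin made by CYP3A4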
# Procedure, shortened: (§2)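 Luminescent P450-Glo readout. Enzyme plus pro-luciferin substrate in manufacturer buffer (typically 100 mM KPO4); 15 min RT preincubation; 1x NADPH regenerating system, 30-45 min RT in the dark; detection reagent 30 min.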
# [6] = target: Cytochrome P450 2C9 (Homo sapiens) (UniProt P11712); assay: qHTS for inhibitors of CYP2C9 against the NCATS DSHEA and TCM libraries (AID 1919973); further: potency means the concentration at half of the fitted maximal effect;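 on activity change, negative = inhibition: luminogenic pro-luciferin CYP2C9 substrate turned into luciferin with NADPH regeneration; series mostly up to about 34 µM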
# Procedure, shortened: as §2
# [7] = KB-3-1 P-gp reporter qHTS against the NCATS DSHEA and TCM libraries (AID 1919975)
# Procedure, shortened: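 CellTiter-Glo luminescence viability readout; KB-3-1 parental cells, 500/well, attached ~4 h, then compound for ~72 h, 37C, 5% CO2. Bortezomib intraplate control.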
# [8] = target: Cytochrome P450 1A2 (Homo sapiens) (UniProt P05177); assay: qHTS for inhibitors of CYPIA2 against the NCATS DSHEA and TCM libraries (AID 1919976);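 further: light from luciferin formed by CYP1A2 from a pro-luciferin substrate; series mostly up to about 37 µM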
# Procedure, shortened: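 Human CYP1A2 with its pro-luciferin substrate in supplier buffer (typically 100 mM KPO4) was pre-incubated with compounds 15 min at RT. Reaction was started with 1x NADPH regeneration solution and run 30-45 min at RT in the dark, then luminescence was read after P450-Glo detection reagent (30 min RT).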
# [9] = qHTS Counterscreen for compound interference against the NCATS DSHEA and TCM libraries (AID 1919978); conditions: firefly luciferase detection reagent interference, luminescence;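 further: compounds preincubated with 1 µM D-luciferin or buffer before detection reagent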
# Procedure, shortened: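 Luminescence counterscreen for detection-kit interference: compounds at 19.5 nM–39.8 uM final, 15 min RT with 1 uM D-luciferin or buffer only; detection reagent added, 30 min RT, then read.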
# [10] = Dual reporter qHTS for agonist of Pregnane X Receptor (hPXR) against the NCATS DSHEA and TCM libraries: Fluorescence readout (AID 1920058)
# Procedure, shortened: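 hPXR-Luc HepG2 cells (2000/well) in phenol red-free medium with charcoal-stripped FBS attached for 5 h, then were exposed to compounds for about 24 h at 37 °C. Viability was read by CellTiter-Fluor fluorescence (Ex/Em 405/540 nm) after 1 h.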
# [11] = target: Nuclear receptor subfamily 1 group I member 2 (Homo sapiens) (UniProt O75469); assay: Dual reporter qHTS for agonist of Pregnane X Receptor (hPXR) against the NCATS DSHEA and TCM libraries: Luminescence readout (AID 1920059); further: potency means the concentration at half of the fitted maximal effect
# Procedure, shortened: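 Luminescent PXR reporter read (ONE-Glo) after a CellTiter-Fluor viability read, following 24 h, 37C treatment of HepG2 cells stably carrying hPXR-Luc.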
# [12] = target: Nuclear receptor subfamily 1 group I member 2 (Homo sapiens) (UniProt O75469); assay: Dual reporter qHTS for antagonist of Pregnane X Receptor (hPXR) against the NCATS DSHEA and TCM libraries: Luminescence Readout (AID 1920060);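 further: HepG2 cells carrying hPXR luciferase reporter stimulated with rifampicin at 2 µM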
# Procedure, shortened: (§3)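 hPXR-Luc HepG2 cells exposed 24 h at 37 C to compounds with 2 uM rifampicin in antagonist mode; luciferase luminescence measured by ONE-Glo, with CellTiter-Fluor viability read beforehand.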
# [13] = Dual reporter qHTS for antagonist of Pregnane X Receptor (hPXR) against the NCATS DSHEA and TCM libraries: Fluorescence Readout (AID 1920061)
# Procedure, shortened: as §3
# [14] = target: Phospholipid hydroperoxide glutathione peroxidase GPX4 (Homo sapiens) (UniProt P36969); assay: Primary qHTS Assay for Inhibitors of Recombinant Selenoprotein Glutathione Peroxidase 4 (GPX4) (AID 1845192); further: nearly all actives have a fitted effect of over 65% in size; further: potency means the concentration at half of the fitted maximal effect; on activity change, negative = inhibition: series mostly up to about 50 µM
# Procedure, shortened: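 NADPH consumption, followed by fluorescence at 340/450 nm between 0 and 15 min, reports GPX4 activity via coupled glutathione reductase (100 nM). Enzyme 200 nM was pre-exposed to compound 30 min; 0.5 mM cumene hydroperoxide and 1 mM GSH served as substrates.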
# [15] = target: Cytochrome P450 2D6 (Homo sapiens) (UniProt P10635); assay: qHTS for inhibitors of CYP2D6 against the NCATS DSHEA and TCM libraries (AID 1919972)
# Procedure, shortened: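 Steps: enzyme plus luciferin substrate dispensed; test substances pinned; 15 min RT; 1x NADPH regenerating solution added, 30–45 min RT protected from light; detection reagent, 30 min RT; luminescence measured. Minus-enzyme wells as background.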
# [16] = target: Cytochrome P450 2C19 (Homo sapiens) (UniProt P33261); assay: qHTS for inhibitors of CYP2C19 against the NCATS DSHEA and TCM libraries (AID 1919974);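 further: luminescence from luciferin released by CYP2C19 oxidation of a pro-luciferin substrate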; further: potency means the concentration at half of the fitted maximal effect
# Procedure, shortened: as §2
# Chain of Cytochrome P450 2C19 (Homo sapiens) (P33261 whole entry, looked up): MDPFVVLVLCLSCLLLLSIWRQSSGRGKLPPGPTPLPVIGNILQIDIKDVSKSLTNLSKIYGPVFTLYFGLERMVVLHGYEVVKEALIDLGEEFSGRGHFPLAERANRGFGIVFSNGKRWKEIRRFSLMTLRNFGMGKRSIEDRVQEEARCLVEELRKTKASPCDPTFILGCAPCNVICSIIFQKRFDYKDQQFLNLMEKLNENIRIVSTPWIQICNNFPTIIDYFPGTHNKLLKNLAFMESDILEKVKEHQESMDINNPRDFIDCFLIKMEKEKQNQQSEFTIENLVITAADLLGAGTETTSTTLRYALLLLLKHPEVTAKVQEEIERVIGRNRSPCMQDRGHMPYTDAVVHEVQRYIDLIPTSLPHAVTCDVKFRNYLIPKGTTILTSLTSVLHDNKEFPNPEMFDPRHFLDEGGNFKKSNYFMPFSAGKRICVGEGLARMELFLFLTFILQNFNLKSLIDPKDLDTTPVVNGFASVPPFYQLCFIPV
# Chain of Cytochrome P450 2C9 (Homo sapiens) (P11712 whole entry, looked up): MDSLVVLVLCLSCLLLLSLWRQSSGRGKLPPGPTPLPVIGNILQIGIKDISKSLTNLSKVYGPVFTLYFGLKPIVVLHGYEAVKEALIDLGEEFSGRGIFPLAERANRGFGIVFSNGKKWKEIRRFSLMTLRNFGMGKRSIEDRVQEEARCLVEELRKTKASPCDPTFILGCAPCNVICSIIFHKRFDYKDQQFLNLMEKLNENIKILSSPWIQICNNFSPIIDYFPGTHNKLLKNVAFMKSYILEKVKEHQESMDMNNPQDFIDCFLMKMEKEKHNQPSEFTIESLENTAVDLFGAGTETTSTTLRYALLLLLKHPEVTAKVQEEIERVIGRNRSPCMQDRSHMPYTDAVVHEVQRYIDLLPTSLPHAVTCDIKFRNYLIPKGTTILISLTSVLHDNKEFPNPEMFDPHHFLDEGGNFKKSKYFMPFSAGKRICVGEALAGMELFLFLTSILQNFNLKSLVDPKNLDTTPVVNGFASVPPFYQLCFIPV
# Chain of Cytochrome P450 1A2 (Homo sapiens) (P05177 whole entry, looked up): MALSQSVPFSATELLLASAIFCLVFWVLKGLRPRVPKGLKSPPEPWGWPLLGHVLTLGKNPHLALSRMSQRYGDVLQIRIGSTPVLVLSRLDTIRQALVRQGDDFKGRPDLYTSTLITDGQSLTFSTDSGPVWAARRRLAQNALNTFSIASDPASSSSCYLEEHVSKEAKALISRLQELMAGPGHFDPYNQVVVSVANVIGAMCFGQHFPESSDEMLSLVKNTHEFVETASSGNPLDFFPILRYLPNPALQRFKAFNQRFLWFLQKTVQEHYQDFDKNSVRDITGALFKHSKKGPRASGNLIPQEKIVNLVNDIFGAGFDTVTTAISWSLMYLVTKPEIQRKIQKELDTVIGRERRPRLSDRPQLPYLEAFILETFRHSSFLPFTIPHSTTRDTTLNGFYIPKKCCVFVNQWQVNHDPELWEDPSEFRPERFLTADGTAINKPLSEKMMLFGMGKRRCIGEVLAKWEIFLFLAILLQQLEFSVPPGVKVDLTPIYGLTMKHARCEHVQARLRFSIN
# Chain of Glutathione peroxidase 1 (Homo sapiens) (P07203 whole entry, looked up): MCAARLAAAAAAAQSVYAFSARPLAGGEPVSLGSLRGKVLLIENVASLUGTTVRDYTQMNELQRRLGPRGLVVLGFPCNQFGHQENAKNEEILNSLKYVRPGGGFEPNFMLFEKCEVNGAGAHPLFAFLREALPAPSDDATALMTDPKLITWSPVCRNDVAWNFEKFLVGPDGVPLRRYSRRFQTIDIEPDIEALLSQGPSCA
# Chain of Cytochrome P450 3A4 (Homo sapiens) (P08684 whole entry, looked up): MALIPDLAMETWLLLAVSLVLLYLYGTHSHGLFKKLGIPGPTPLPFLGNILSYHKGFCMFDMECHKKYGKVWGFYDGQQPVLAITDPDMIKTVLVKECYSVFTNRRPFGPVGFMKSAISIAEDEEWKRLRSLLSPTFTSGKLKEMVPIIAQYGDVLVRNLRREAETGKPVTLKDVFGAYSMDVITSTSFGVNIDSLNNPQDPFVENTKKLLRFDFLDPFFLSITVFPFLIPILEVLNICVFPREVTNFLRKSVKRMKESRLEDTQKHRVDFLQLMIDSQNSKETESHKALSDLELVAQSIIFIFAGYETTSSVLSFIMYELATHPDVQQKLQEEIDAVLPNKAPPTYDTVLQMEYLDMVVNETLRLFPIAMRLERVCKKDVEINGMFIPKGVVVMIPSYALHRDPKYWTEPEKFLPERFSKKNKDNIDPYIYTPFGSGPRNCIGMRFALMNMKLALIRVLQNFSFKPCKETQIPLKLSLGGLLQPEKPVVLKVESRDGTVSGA
# Chain of Phospholipid hydroperoxide glutathione peroxidase GPX4 (Homo sapiens) (P36969 whole entry, looked up): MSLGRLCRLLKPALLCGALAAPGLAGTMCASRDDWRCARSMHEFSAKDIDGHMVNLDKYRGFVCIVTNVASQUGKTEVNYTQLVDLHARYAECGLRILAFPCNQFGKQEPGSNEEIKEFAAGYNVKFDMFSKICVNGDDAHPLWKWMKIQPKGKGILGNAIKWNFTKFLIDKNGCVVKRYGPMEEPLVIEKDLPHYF
# Chain of Nuclear receptor subfamily 1 group I member 2 (Homo sapiens) (O75469 whole entry, looked up): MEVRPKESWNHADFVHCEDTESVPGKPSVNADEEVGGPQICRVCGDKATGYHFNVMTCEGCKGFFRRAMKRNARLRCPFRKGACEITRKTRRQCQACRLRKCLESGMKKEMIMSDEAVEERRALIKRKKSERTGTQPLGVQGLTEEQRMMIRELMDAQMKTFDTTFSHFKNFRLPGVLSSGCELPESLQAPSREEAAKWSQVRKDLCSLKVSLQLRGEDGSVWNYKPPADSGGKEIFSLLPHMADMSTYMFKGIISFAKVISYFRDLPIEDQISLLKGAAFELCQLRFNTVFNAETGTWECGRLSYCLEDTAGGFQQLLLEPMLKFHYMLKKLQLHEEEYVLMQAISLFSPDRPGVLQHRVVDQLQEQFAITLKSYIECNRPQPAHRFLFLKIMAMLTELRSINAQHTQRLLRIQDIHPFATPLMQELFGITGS
# Chain of Nuclear receptor subfamily 1 group I member 3 (Homo sapiens) (Q14994 whole entry, looked up): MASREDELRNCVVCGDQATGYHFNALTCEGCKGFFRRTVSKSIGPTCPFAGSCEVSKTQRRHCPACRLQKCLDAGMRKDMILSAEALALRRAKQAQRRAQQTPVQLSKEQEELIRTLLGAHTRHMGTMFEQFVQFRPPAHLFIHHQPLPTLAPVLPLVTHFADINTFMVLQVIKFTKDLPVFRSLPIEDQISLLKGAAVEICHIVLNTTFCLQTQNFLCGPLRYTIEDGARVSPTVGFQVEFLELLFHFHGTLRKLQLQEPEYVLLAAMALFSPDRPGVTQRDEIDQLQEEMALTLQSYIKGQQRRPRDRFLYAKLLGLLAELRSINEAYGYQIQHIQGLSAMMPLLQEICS
# Chain of Cytochrome P450 2D6 (Homo sapiens) (P10635 whole entry, looked up): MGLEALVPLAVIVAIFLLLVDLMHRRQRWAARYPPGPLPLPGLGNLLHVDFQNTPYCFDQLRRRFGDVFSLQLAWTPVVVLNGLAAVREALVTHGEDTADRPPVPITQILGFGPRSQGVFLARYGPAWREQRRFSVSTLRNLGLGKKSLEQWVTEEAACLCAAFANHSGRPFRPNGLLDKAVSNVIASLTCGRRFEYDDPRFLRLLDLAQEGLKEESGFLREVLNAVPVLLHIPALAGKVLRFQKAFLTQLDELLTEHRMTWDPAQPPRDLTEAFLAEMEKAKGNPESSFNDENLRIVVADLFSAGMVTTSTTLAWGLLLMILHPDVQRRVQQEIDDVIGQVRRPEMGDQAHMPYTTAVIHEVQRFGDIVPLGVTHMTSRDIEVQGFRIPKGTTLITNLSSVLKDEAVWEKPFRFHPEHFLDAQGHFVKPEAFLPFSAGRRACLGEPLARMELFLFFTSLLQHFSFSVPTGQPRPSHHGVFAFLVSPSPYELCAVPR
smiles,measurement,setting,value
CC/C=C\C/C=C\C/C=C\C/C=C\C/C=C\C/C=C\CCC(=O)O,Potency,[1],inactive
same,outcome,[2],inactive
same,outcome,[3],inactive
same,Potency,[4],inactive
same,outcome,[5],inactive
same,Potency,[6],inactive
same,outcome,[7],inactive
same,Potency,[8],inactive
same,max response,[9],-0.949%
same,outcome,[10],inactive
same,Potency,[11],inactive
same,outcome,[12],inactive
same,outcome,[13],inactive
CCCCC/C=C\C/C=C\C/C=C\CCCCC(=O)O,activation,[1],-21.9% [at 5 µM]
same,"activity change, negative = cytotoxic",[2],-4.42% [at 3.42 µM]
same,"activity change, negative = inhibition",[3],15.8% [at 3.42 µM]
same,Potency,[4],inactive
same,Potency,[14],8.91 µM (active)
same,"activity change, negative = inhibition",[5],10.3% [at 4.27 µM]
same,"activity change, negative = inhibition",[15],3.71% [at 4.27 µM]
same,"activity change, negative = inhibition",[6],-2.07% [at 4.27 µM]
same,"activity change, negative = inhibition",[16],19.3% [at 4.27 µM]
same,"activity change, negative = inhibition",[7],-0.723% [at 3.26 µM]
same,"activity change, negative = inhibition",[8],7.42% [at 4.62 µM]
same,max response,[9],-1.8%
same,activation,[11],-11.8% [at 5 µM]
same,"activity change, negative = inhibition",[12],-11% [at 5 µM]
same,"activity change, negative = inhibition",[13],4.34% [at 5 µM]
O=C1c2ccccc2C(=O)c2c1ccc(O)c2O,Potency,[4],inactive
NC(=O)OCC(O)COc1ccc(Cl)cc1 (centres undefined),Potency,[4],inactive
CCOC(=O)Cc1ccc(-c2ccccc2)cc1,Potency,[4],inactive
CC(C)(C)NCC(O)c1ccc(O)c(CO)n1 (centres undefined),Potency,[4],inactive
Cc1cc(=O)c(C(=O)N[C@@H](C(=O)N[C@@H]2C(=O)N3C(C(=O)O)=C(CSc4nnnn4C)CS[C@H]23)c2ccc(O)cc2)c[nH]1,Potency,[4],12.8 µM (active)
CC(C)(C)C(=O)OCC(=O)[C@H]1CC[C@H]2[C@@H]3CCC4=CC(=O)CC[C@]4(C)[C@H]3CC[C@]12C,Potency,[4],inactive
CCCCC(CC)CCC(CC(C)C)OS(=O)(=O)O (centres undefined),Potency,[4],inactive
C=C1CC[C@H](O)C/C1=C\C=C1/CCC[C@]2(C)[C@@H]([C@H](C)CCCC(C)C)CC[C@@H]12,outcome,[2],inactive
same,outcome,[3],inactive
same,Potency,[4],inactive
same,Potency,[14],inactive
same,Potency,[6],25.1 µM (active)
same,Potency,[16],25.1 µM (active)
same,outcome,[7],inactive
same,Potency,[8],inactive
same,max response,[9],0.0382%
same,outcome,[10],inactive
same,Potency,[11],31.6 µM (active)
same,outcome,[12],inactive
same,outcome,[13],inactive
CNC(=O)C[C@@H](N)C(=O)N[C@@H](C(=O)N[C@@H]1C(=O)N2[C@@H]1SC(C)(C)[C@@H]2C(=O)O)c1ccc(O)cc1,Potency,[4],inactive
O=C(O)/C=C/c1ccccc1,outcome,[2],inactive
same,outcome,[3],inactive
same,Potency,[4],inactive
same,Potency,[14],inactive
same,outcome,[5],inactive
same,outcome,[15],inactive
same,Potency,[6],inactive
same,Potency,[16],inactive
same,outcome,[7],inactive
same,Potency,[8],inactive
same,max response,[9],-1.31%
same,outcome,[10],inactive
same,Potency,[11],inactive
same,outcome,[12],inactive
same,outcome,[13],inactive

# From PubChem BioAssay (NCATS)
